Screens from PubChem.
Compounds with a hit are over-represented: about 4.7% of the library has one in this group of screens.
D1 PAM: human D1 dopamine receptor positive modulation; P21728; HEK293 TREx D1 cells, calcium flux, dopamine EC20 potentiation; potentiation, % at 10 µM; hit rate 0.036% among 360,000; AID 504651; in the data active = potentiation above about 30%; also: 0% is about no effect
TRHR agonist: activates the human TRH receptor | P34981 | TRHR cells, calcium flux fluo-8, FDSS agonist mode | activation, % at 2 µM | hit rate 0.18% among 360,000; also: 0% is about no effect
Target sequence (P34981 whole entry, looked up): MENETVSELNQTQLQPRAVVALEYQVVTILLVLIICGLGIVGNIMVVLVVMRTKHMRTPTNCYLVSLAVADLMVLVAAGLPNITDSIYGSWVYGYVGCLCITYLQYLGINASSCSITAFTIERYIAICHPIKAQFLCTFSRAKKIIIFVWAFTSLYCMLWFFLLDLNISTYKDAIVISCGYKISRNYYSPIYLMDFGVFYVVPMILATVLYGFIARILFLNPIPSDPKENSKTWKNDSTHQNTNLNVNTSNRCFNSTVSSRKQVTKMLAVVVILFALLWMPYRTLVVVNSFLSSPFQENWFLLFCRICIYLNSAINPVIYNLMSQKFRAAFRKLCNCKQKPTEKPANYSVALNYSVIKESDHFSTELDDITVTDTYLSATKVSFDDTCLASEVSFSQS
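Read-out: compound-evoked intracellular calcium rise in TRHR cells, fluo-8 dye, kinetic FDSS fluorescence at 1 s/cycle following a 10-cycle baseline. Cells cultured overnight before dye loading (30 min–1.5 h, RT).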
TRHR enhancer: TRH receptor (human) allosteric enhancement. P34981. TRHR cells, fluo-8 calcium fluorescence, EC20 TRH enhancement. enhancement, % at 2 µM. hit rate 0.66% among 360,000. AID 493056; in the data active = enhancement above about 30%; also: 0% is about no effect
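TRHR-expressing cells loaded with fluo-8 calcium dye were read kinetically (ex 480/em 530) during compound addition, then stimulated with an EC20 of TRH (10 nM final). Enhancement of the Gq-mediated intracellular calcium response was scored.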
D1 antagonist: blocks dopamine activation of the human D1 receptor; P21728; HEK293 TREx D1 cells, calcium flux, dopamine EC80; active compounds read low; activity change, negative = inhibition, % at 10 µM; hit rate 3.2% among 360,000; AID 504652; in the data active = activity change below about -30%; also: % is scaled to controls: 0 for no effect and ±100 for the full control effect
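Allosteric or orthosteric antagonism assessed as attenuation of the calcium response to EC80 dopamine, added 180 s after compound, in induced HEK293 Trex D1 cells loaded with no-wash calcium dye.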
D1 agonist: agonists of human D1 dopamine receptor. HEK293 T-REx D1 cells, calcium flux, agonist mode. activation, % at 2 µM. P21728. hit rate 1% among 360,000; also: 0% is about no effect
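Tetracycline-induced HEK293 TREx D1 cells, force-coupled to calcium signalling, were dye-loaded with a no-wash calcium kit. Compound was pin-added after a 10 s baseline. Fluorescence was read kinetically at 1 cycle/s for 180 s, with calcium rises flagged as agonism.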
Starred values were filed as active, the others as inactive. Rule as the data show it, unless noted: active = activation above about 30%; inactive = the rest.

O=S(=O)(c1ccc2c(c1)C(O)c1ccccc1CC2)C(F)(F)F (stereo unspecified) was read as D1 PAM -5.1, TRHR agonist 0.5, TRHR enhancer -0.2, D1 antagonist -23.2 and D1 agonist 2.7.
Nc1ccc(C(=O)Nc2ccc(OC(F)(F)C(F)F)c(NC(=O)c3ccc(N)cc3)c2)cc1 was read as D1 PAM 1.0, TRHR agonist -0.1, TRHR enhancer 1.2, D1 antagonist -32.4* and D1 agonist 2.8.
Cc1ccc(-c2nc3ccccc3o2)cc1NC(=O)Cc1cccs1 was read as D1 PAM -1.7, TRHR agonist 1.7, TRHR enhancer -11.6, D1 antagonist -4.2 and D1 agonist 2.8.
Screening CCc1cccc(C)c1NC(=O)CCCn1nc(C)c2sc3ccccc3c2c1=O returned D1 PAM 0.0, TRHR agonist 0.4, TRHR enhancer 0.7, D1 antagonist -38.6* and D1 agonist -0.1.
`COc1ccc(CCn2c(C(C)C)nc3c(c(=O)c4ccccc4n3C)c2=O)cc1` gave D1 PAM -5.2, TRHR agonist 17.1, TRHR enhancer -6.7, D1 antagonist -16.1 and D1 agonist 140.3*.
Screening Cc1c(C)c2ccc(Oc3ccc([N+](=O)[O-])cc3C(F)(F)F)c(C)c2oc1=O returned D1 PAM -3.5, TRHR agonist 0.4, TRHR enhancer -0.8, D1 antagonist -33.3* and D1 agonist 2.7.
CCOC(=O)c1noc2ncnc(Nc3cccc(OC)c3)c12 was read as D1 PAM -3.0, TRHR agonist 0.3, TRHR enhancer -0.3, D1 antagonist -13.7 and D1 agonist 0.7.
`Cc1ccc(CNC(=O)CCn2cnc3ccccc3c2=O)cc1` gave D1 PAM 5.5, TRHR agonist 0.2, TRHR enhancer 1.5, D1 antagonist -14.4 and D1 agonist 1.4.
Screening Cc1cc(Nc2cc(Cl)ccc2C)n2nc(-c3ccccc3)nc2n1 returned D1 PAM -0.8, TRHR agonist -1.9, TRHR enhancer 1.0, D1 antagonist 19.8 and D1 agonist 3.2.
Screening O=[N+]([O-])c1c(NCCO)cc(N2CCN(Cc3ccc4c(c3)OCO4)CC2)c2nonc12 returned D1 PAM -3.8, TRHR agonist -0.4, TRHR enhancer -9.0, D1 antagonist 6.3 and D1 agonist 0.0.
Cc1[nH]c2ccc(C(=O)N3CCN(c4cccc(Cl)c4)CC3)cc2c1C was read as D1 PAM -6.7, TRHR agonist 0.6, TRHR enhancer 4.9, D1 antagonist -23.7 and D1 agonist 7.2.
`Cc1c(Cl)cccc1NC(=S)NC1CCN(Cc2ccccc2)CC1` gave D1 PAM -6.1, TRHR agonist 2.9, TRHR enhancer 6.2, D1 antagonist -32.9* and D1 agonist 14.6.
`Cc1cc(C)c2c(=O)cc(C(=O)Nc3c(C)n(C)n(-c4ccccc4)c3=O)oc2c1` gave D1 PAM -2.8, TRHR agonist 1.3, TRHR enhancer 0.7, D1 antagonist -4.6 and D1 agonist 1.2.
Screening CCn1nc(C)cc1C(=O)N1CCCC(C(=O)c2ccc3ccccc3c2)C1 (stereo unspecified) returned D1 PAM -1.1, TRHR agonist -1.0, TRHR enhancer -12.6, D1 antagonist -4.6 and D1 agonist 0.1.
For Cc1ccc(Cn2nnc3sc4c(c3c2=O)CCC(C)C4)cc1 (stereo unspecified) the results were D1 PAM -3.4, TRHR agonist 0.5, TRHR enhancer 5.6, D1 antagonist 5.3 and D1 agonist -0.4.
For Cc1ccc(NC(=O)CCS(=O)(=O)c2ccc(Br)s2)cc1 the results were D1 PAM -8.3, TRHR agonist -1.0, TRHR enhancer -1.9, D1 antagonist -52.7* and D1 agonist 4.0.
`CCN(CC)S(=O)(=O)c1ccc2c(c1)N(CC(=O)Nc1ccc(F)cc1F)C(=O)C1CCCN21` (stereo unspecified) gave D1 PAM 1.1, TRHR agonist -0.1, TRHR enhancer 0.6, D1 antagonist -32.1* and D1 agonist 2.9.
Screening O=C(NC1CCN(C(=O)Nc2ccc(F)cc2)CC1)c1ccc(F)cc1 returned D1 PAM -1.0, TRHR agonist -1.3, TRHR enhancer 39.0*, D1 antagonist -22.1 and D1 agonist 5.4.
Screening O=C(CCC(=O)N1CCSc2ccccc21)Nc1cccc(F)c1 returned D1 PAM -2.5, TRHR agonist 1.0, TRHR enhancer -3.1, D1 antagonist -30.9* and D1 agonist 3.7.
`COc1ccc(CC(=O)NC2CC(=O)N(c3cccc(F)c3)C2)cc1` (stereo unspecified) gave D1 PAM -2.0, TRHR agonist 0.1, TRHR enhancer 1.6 and D1 agonist -0.2.
Screening CCOc1ccccc1NC(=O)CN(c1cc(C)cc(C)c1)S(=O)(=O)c1c(C)noc1C returned D1 PAM 0.3, TRHR agonist 0.2, TRHR enhancer -1.4, D1 antagonist -39.5* and D1 agonist 0.1.
Screening Cc1ccc(SCC(=O)OCC(=O)NCc2cccs2)cc1 returned D1 PAM -1.9, TRHR agonist 0.2, TRHR enhancer -1.4, D1 antagonist -2.2 and D1 agonist 0.4.
Cc1coc2cc3oc(=O)c(CC(=O)NCc4cccc(Cl)c4)c(C)c3cc12 was read as D1 PAM -0.9, TRHR agonist -0.1, TRHR enhancer 0.6, D1 antagonist -3.3 and D1 agonist 9.8.
For Cc1ccccc1-c1nn2c(=O)cc(CN3CCN(S(=O)(=O)c4ccc(Cl)cc4)CC3)nc2s1 the results were D1 PAM -6.4, TRHR agonist -0.3, TRHR enhancer -0.6, D1 antagonist -30.3* and D1 agonist -0.6.
`O=C(NCc1ccccn1)c1ccc2nc(C3CCCCC3)oc2c1` gave D1 PAM -11.8, TRHR agonist 0.0, TRHR enhancer -9.1, D1 antagonist -18.9 and D1 agonist 0.0.
Screening O=C(Nc1ccc(F)cc1)c1cccnc1NCCc1ccccc1 returned D1 PAM -4.5, TRHR agonist 0.8, TRHR enhancer -2.1, D1 antagonist -33.2* and D1 agonist 0.7.
Cc1ccc(CNC(=O)c2cnc(N3CCCC3)nc2C)cc1 was read as D1 PAM 0.1, TRHR agonist -0.4, TRHR enhancer -5.4, D1 antagonist 7.6 and D1 agonist 2.8.
Screening N#Cc1ccc(OCC(=O)OCC(=O)NCCC2=CCCCC2)cc1 returned D1 PAM -10.8, TRHR agonist 0.3, TRHR enhancer -7.6, D1 antagonist -11.9 and D1 agonist -1.3.
Screening Cn1cc(CC(=O)NCCN2CCOCC2)c2ccccc21 returned D1 PAM -9.2, TRHR agonist -0.4, TRHR enhancer -7.8, D1 antagonist -31.9* and D1 agonist 3.1.
